Compound activity from PubChem.
SMARCA2 act: SMARCA2 (BRM) function activators, primary screen, cell-based, luminescence, high throughput | MG213 cells, MMTV-luciferase reporter, dexamethasone, overnight | activation, % at 9.1 µM | 370,000 compounds, 1% hits | AID 652017, 2013; in the data active = activation above about 7.8%;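 note: 0% = vehicle wells and 100% = reference activator wells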
esBAF inh: Bmi1 luciferase reporter increase in mESCs, primary screen, esBAF inhibitor project, mouse ES cells, Bmi1 luciferase knock-in, single point. 24 h; 100% = twice the neutral-well signal. reporter increase, % at 12.5 µM. 350,000 compounds, 2% hits. AID 602393, 2012; in the data active = activation above about 40%; inconclusive = no clear call, values can overlap the other calls;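 note: 0% = median of the plate's neutral control wells and 100% = double that signal; a rise in the Bmi1 reporter signal indicates esBAF inhibition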
Dyrk1A ADPGlo: rat Dyrk1A kinase inhibitors, primary screen, biochemical, single point, plate reader | inhibition, % at 12.5 µM | ADP-Glo luminescence, NFATc1 peptide | Dual specificity tyrosine-phosphorylation-regulated kinase 1A (Rattus norvegicus), Q63470 | 310,000 compounds, 0.43% hits; in the data active = inhibition above about 50%;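 note: plate controls were vehicle with enzyme for no effect and no enzyme for full effect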
Rtt109 HAT inh: inhibitors of C. albicans Rtt109/Vps75 HAT, primary screen, biochemical, ThioGlo CoA-SH fluorescence, plate reader | AID 540336, 2011 | purified Rtt109/Vps75, 4 h | inhibition, % at 34.9 µM | 330,000 compounds, 0.16% hits;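 active = inhibition of at least 50% in every replicate; inconclusive = best replicate reaches 50% inhibition but some replicates fall short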
Target sequence (Q5AAJ8 whole entry, looked up): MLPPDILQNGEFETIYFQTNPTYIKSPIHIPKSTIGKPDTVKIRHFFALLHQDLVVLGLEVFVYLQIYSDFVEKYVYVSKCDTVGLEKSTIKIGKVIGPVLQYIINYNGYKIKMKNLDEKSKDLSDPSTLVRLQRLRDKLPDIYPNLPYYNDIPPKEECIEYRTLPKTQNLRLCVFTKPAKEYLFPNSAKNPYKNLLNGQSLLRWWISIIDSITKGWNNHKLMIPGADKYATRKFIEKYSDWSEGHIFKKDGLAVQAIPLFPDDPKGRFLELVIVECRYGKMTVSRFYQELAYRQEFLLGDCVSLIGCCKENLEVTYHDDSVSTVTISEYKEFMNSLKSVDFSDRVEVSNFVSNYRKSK
CDK5 p35 inh: inhibitors of human CDK5/p35 kinase, primary screen, biochemical, single concentration | Cyclin-dependent kinase 5 (Homo sapiens) + Cyclin-dependent kinase 5 activator 1 (Homo … | Recombinant CDK5/p35, ADP-Glo luminescence, 60 min | inhibition, % at 10 µM | 330,000 compounds, 0.01% hits | AID 488839, 2010;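 active = highest replicate inhibition of at least 50% and at least 75% of replicates reaching 50%; inconclusive = only one of the two criteria met; inactive = both criteria failed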;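 note: plate controls were DMSO neutral control for no effect and GW8510 at 10 µM for full effect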
dFosB act-1: activators of delta FosB homodimer, primary screen, biochemical, fluorescence polarization, TAMRA-CDK5 oligo, single point | Protein FosB (Mus musculus), P13346 | purified delta FosB; percent of positive-control signal above neutral wells | activation, % at 25 µM | 340,000 compounds, 0.99% hits | AID 493131, 2011;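 active = mean activation above about 17%, with every replicate also reaching it, limit read from the data, passing the limit was not always enough; inconclusive = only one of the two conditions met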
dFosB act-2: activators of mouse delta FosB DNA binding, confirmation, biochemical, fluorescence polarization, TAMRA-CDK5 oligo, cherry-picked samples; shares compounds with dFosB act-1; purified delta FosB; normalised: neutral wells 0, positive control 100; activation, % at 24.9 µM; 2,400 tested, under 10 active;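 active = highest replicate activation at or above 34% and every replicate reaching that threshold; inconclusive = meets only one of the two criteria; inactive = meets neither criterion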;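 note: higher polarization means more probe DNA bound by delta FosB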
* = called active by the depositor; ? = inconclusive; . = not tested or not shown. The list is not random: actives were taken first. Their share in the collection is about 3.2%.

SMILES	SMARCA2 act	esBAF inh	Dyrk1A ADPGlo	Rtt109 HAT inh	CDK5 p35 inh	dFosB act-1	dFosB act-2
CCC(=O)N1C[C@H](C)[C@@H](OC)CN(C)C(=O)c2ccc(NC(=O)Nc3cccc(F)c3)cc2OC[C@@H]1C	.	10	.	.	.	.	.
Cc1ccc(S(=O)(=O)N2CCC(C(=O)N[C@H](C(=O)NCc3ccco3)C(C)C)CC2)cc1	6	0	-1	.	0	18*	-7
OC(CNCCc1ccccc1)COc1ccc(OCC(O)CNCCc2ccccc2)cc1 (centres undefined)	-1	.	.	15	0	19*	-4
CCC1CCCCN1CCCNC(=O)c1ccc(/C=C2/Sc3ccccc3NC2=O)cc1 (centres undefined)	2	-3	10	12	2	38*	0
O=c1[nH]c(/C(Cl)=C/c2cc(Cl)ccc2O)nc2cc(Cl)ccc12	-3	.	1	-3	-1	31*	-1
COc1ccc(-n2nnc3c(=O)n(CC(=O)Nc4ccc5c(c4)OCCO5)cnc32)cc1OC	0	2	-4	2	-1	49*	1
C=CCNc1nc(Nc2ccc(-c3nc4ccccc4o3)cc2)nc(N2CCOCC2)n1	-2	-2	2	.	3	28*	2
O=C(Cc1ccc(Cl)cc1)NNC1CC(=O)N(c2ccc3ccccc3c2)C1=O (centres undefined)	-3	.	5	5	0	32*	3
CCNC1CCC(Nc2ccnc3cc(Cl)ccc23)CC1 (centres undefined)	2	-7	4	-8	0	20*	6
COc1ccc(C(=O)Nc2ccc(/C(C)=N/NC(=O)c3ccncc3)cc2)cc1	5	38	2	-4	1	40*	-7
CN1C(=O)c2cc(NC(=O)Cc3cccs3)ccc2OC[C@@H]2O[C@H](CC(=O)NCC3CC3)CC[C@H]21	.	1	.	.	.	.	.
Cc1cc(C)c2nc(NC(=O)c3ccc([N+](=O)[O-])o3)sc2c1	1	13	11	-2	0	-9	.
O=C(NCc1ccc(F)cc1)C1CCCN(c2nc3ccsc3c(=O)s2)C1 (centres undefined)	-1	-2	16	-16	0	75*	-8
O=C(CSCc1nc2c(nnn2Cc2ccc(F)cc2)c(=O)[nH]1)Nc1c(Cl)cc(Cl)cc1Cl	7	.	.	1	-1	29*	-2
COc1ccc(NC(=O)CSc2nnc(NC(=O)c3ccco3)s2)cc1OC	-2	-1	-5	-1	-2	0	.
Cc1cccc(NC(=O)c2nc[nH]c2C(=O)Nc2cccc(C)c2)c1	-2	.	-1	-4	0	-2	.
COc1cccc(NC(=O)Nc2cccs2)c1	1	.	11	-5	1	-11	.
COCC(=O)Nc1ccc2c(c1)C(=O)N(C)[C@H]1CC[C@H](CC(=O)NCC3CC3)O[C@H]1CO2	.	3	.	.	.	.	.
COc1nc(Nc2cccc([N+](=O)[O-])c2)nc(OC)n1	-2	.	-4	-3	1	106*	3
O=C(Nc1ccc(Cl)cc1)N[C@@H]1CC[C@H](CCn2cc(Cc3ccccc3)nn2)O[C@@H]1CO	.	-1	.	.	.	.	.
Cc1ccc(S(=O)(=O)Nc2ccc3c(c2)C(=O)N([C@H](C)CO)C[C@@H](C)[C@@H](CN(C)S(=O)(=O)c2cn(C)cn2)O3)cc1	.	0	.	.	.	.	.
O=C(Nc1nnc(SCc2ccccc2)s1)C1=COCCO1	4	67*	-6	-9	-1	-18	.
COc1ccc(-c2cc(C(=O)Nc3cc(C)nn3-c3ccccc3)no2)cc1	-2	2	5	0	2	23*	-3
CC1CC(C)CN(S(=O)(=O)c2ccc(C(=O)Nc3sccc3C(N)=O)cc2)C1 (centres undefined)	-1	10	-2	-6	1	29*	2
Cc1cc(OCc2cc(C(=O)N(C)CCOc3ccccc3)no2)cc(C)c1Cl	-1	0	-3	-4	0	-9	.
SMILES	SMARCA2 act	esBAF inh	Dyrk1A ADPGlo	Rtt109 HAT inh	CDK5 p35 inh	dFosB act-1	dFosB act-2
Cc1ccc(OCCCCN(C)Cc2ccccc2)c(Br)c1	-4	-7	1	-5	0	25*	0
COc1cccc(CNC(=O)[C@@H]2[C@@H](CO)[C@@H]3Cn4c(ccc(-c5ccncc5)c4=O)[C@@H]3N2C)c1	.	2	.	.	.	.	.
COc1ccc(/C=C2/SC(=S)N(CCCC(=O)Nc3ccccc3C(=O)O)C2=O)cc1	-9	-62	6	21	-4	-7	.
COc1ccc(OCc2cc(C(=O)N(C)Cc3nccn3C)no2)c2ccccc12	0	0	-1	7	0	-11	.
Nc1ccccc1SC1CC(=O)N(c2ccc(Cl)c(Cl)c2)C1=O (centres undefined)	-2	3	3	0	0	27*	2
CC(C)C(=O)Nc1ccc2c(c1)C(=O)N(C)[C@H]1CC[C@H](CC(=O)N[C@@H](C)c3ccccc3)O[C@H]1CO2	.	0	.	.	.	.	.
O=C(CN1CCN(CCN2C(=O)c3cccc4cccc(c34)C2=O)CC1)c1ccc(F)cc1	1	.	6	1	0	33*	2
O=C(O)c1cccc2cc(-c3ccccc3)oc(=O)c12	-1	2	7	-2	-1	-2	.
COCC(=O)Nc1ccc2c(c1)C(=O)N(C)[C@@H]1CC[C@@H](CC(=O)NC3CCCC3)O[C@@H]1CO2	.	-2	.	.	.	.	.
CC(C)CC#Cc1cnc2c(c1)C(=O)N([C@@H](C)CO)C[C@H](C)[C@@H](CN(C)Cc1ccccc1F)O2	.	-1	.	.	.	.	.
CCOc1cc2[nH]c(=S)n(Cc3ccc(C(=O)NCCCN(CC)CC)cc3)c(=O)c2cc1OCC	-2	1	0	2	2	30*	5
Cc1cc(C)c(NC(=O)Nc2ccccc2C)c(Cl)c1	3	-2	-3	-4	0	20*	2
C[C@@H]1CN([C@@H](C)CO)C(=O)c2cc(NC(=O)Nc3ccc4c(c3)OCO4)ccc2O[C@@H]1CN(C)S(C)(=O)=O	.	0	.	.	.	.	.
Cc1ccc(CCNC(=O)c2cc(-c3ccncc3)nc3ccc(S(=O)(=O)N4CCOCC4)cc23)cc1	-1	-1	1	29	1	30*	2
CC(=O)c1c(C)[nH]c(C(=O)OCC(=O)N2CCc3ccccc32)c1C	1	54*	-8	-6	0	29*	8
CC(=O)c1ccc(OCC(=O)Nc2ccccc2C(=O)NC2CC2)cc1	0	-4	-1	-8	1	30*	0
CN1CCN(C(=O)C[C@@H]2C[C@H]3c4cc(NC(=O)C5CCOCC5)ccc4O[C@H]3[C@H](CO)O2)CC1	.	2	.	.	.	.	.
O=C(C[C@@H]1CC[C@@H](NC(=O)c2ccc3c(c2)OCO3)[C@H](CO)O1)NC1Cc2ccccc2C1	.	4	.	.	.	.	.
